Sampled rows, rich in hits. Any-hit rate of the full collection: about 0.45%.
PGK inhibitor: blocks T. brucei phosphoglycerate kinase; Potency, µM (series often up to 57.5 µM), for inactives: at the highest dose activity change, negative = inhibition, usual class: inhibitors; PGK/GAPDH coupled, Kinase-Glo luminescence, 60 min; P07378; hit rate 0.043% among 380,000; note: nearly all actives have a fitted effect of over 60% in size
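Luminescent ATP detection (Kinase-Glo Plus) follows a 60-minute room-temperature incubation, with wells lacking PGK as controls. Buffer: 100 mM TEA (pH 7.6), 5 mM MgCl2, 0.01% Tween-20. Coupling enzyme GAPDH (100 nM final) supplies unstable 1,3-BPG in-well.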
Anesthetic bind: binds horse apoferritin like a general anesthetic | apoferritin/1-aminoanthracene competitive binding, fluorescence | Potency, µM (titrated, usually from 77.5 µM), inactives show at the top dose activity change, negative = displacement, actives largely listed as inhibitors | hit rate 0.074% among 350,000 | AID 485281; note: nearly all actives have a fitted effect of over 20% in size
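In PBS, apoferritin at 10 uM is loaded with 1-AMA from a 50% saturated solution. After 10 min of compound exposure at ambient temperature, reduced 535 nm fluorescence indicates probe displacement.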
B2AR arrestin: agonists driving beta-arrestin recruitment to human beta2-adrenergic receptor | P07550 | beta-arrestin recruitment to beta2AR, cell-based reporter | AID 492947 | Potency, µM (doses to about 46.1 µM), for the others: at the highest dose activation, actives largely listed as activators | hit rate 0.02% among 330,000;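 note: 0% = DMSO controls and full agonism = EC100 isoproterenol or metaproterenol; nearly all actives have a fitted effect of over 65% in size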
Target sequence (P07550 whole entry, looked up): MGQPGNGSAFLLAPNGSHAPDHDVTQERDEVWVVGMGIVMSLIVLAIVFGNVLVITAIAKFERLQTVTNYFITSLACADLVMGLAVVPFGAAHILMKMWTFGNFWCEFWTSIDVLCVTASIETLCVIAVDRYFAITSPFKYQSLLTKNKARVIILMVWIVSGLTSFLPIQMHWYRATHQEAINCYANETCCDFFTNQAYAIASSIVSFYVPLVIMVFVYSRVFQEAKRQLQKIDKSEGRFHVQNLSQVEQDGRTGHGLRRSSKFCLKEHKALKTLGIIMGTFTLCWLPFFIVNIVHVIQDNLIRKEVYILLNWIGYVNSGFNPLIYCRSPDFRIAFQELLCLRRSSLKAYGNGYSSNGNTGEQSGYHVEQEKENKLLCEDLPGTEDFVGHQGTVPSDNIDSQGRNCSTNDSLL
FEN1 inhibitor: inhibitors of human flap endonuclease 1. P39748. Recombinant FEN1 flap cleavage, fluorescence, 15 min. Potency, µM (doses to about 114 µM), without a hit: at the highest dose activity change, negative = inhibition, most hits filed as inhibitors. hit rate 0.35% among 390,000. AID 588795; note: nearly all actives have a fitted effect of over 65% in size
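Compounds are tested as a concentration series against 10 nM FEN1; after a 15 min room-temperature preincubation, 50 nM substrate starts cleavage, with plate reads at 0 and 15 min. Normalized responses are fitted by a Hill equation.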
Pin1 inh: inhibitors of human Pin1; Q13526; Pin1 FP peptide displacement, HiFluor488, 10 min; Potency, µM (highest dose often 115 µM), inactives show at the top dose activity, negative = inhibition, hits mostly inhibitors; hit rate 0.009% among 390,000; AID 504891; active = well fitted inhibition curve with a large enough effect in the polarisation, with a control signal flat, not every such curve was filed as active; inconclusive = small, poorly fitted or top-dose-only effect, or effect the other way, or a change in a side signal; inactive = no such curve, though single readings can be large or run the other way; the % refers to the polarisation
Target sequence (Q13526 whole entry, looked up): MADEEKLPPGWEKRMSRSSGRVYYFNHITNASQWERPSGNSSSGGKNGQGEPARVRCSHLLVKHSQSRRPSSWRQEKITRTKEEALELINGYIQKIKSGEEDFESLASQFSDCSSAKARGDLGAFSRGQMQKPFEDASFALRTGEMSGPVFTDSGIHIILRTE
BCR signal inh: chronic active BCR signaling inhibition; ABC-DLBCL IkBa-CBG/CBR reporter, luminescence ratio, 4 h; AID 493014; hit rate 0.05% among 340,000; Potency, µM (top dose mostly 46.1 µM), for inactives: top-dose activity change, negative = inhibition, actives largely listed as inhibitors; active = well fitted inhibition curve with a large enough effect in the signal ratio, with a control signal flat, not every such curve was filed as active; inconclusive = small, poorly fitted or top-dose-only effect, or effect the other way, or a change in a side signal; the % refers to the signal ratio;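 note: plate controls were basal doxycycline-induced cells for no effect and cells given 10 µM MG132 for full effect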
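Doxycycline induced both beetle luciferases in TMD8 lymphoma cells; IKK-driven degradation limits the IkappaBalpha-fused green signal, while red luminescence normalises for cell number and nonspecific effects. Compounds tested up to 46 uM, 4 hrs.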
Active calls of the source: *; i = inactive; ? = inconclusive; . = no result given; [ ] = another dose, or the depositor's remark. Unless noted, calls come from the whole dose curve; as a rule, active = well fitted curve in the direction sought with a large enough effect; inconclusive = small, poorly fitted or top-dose-only effect, or another doubt; inactive = no such curve, though single readings can be large; an effect the other way counts as inactive or inconclusive. Unless noted, % is set by controls: 0 for no effect and ±100 for the full control effect; potency is the fitted concentration of half-maximal effect.

SMILES	PGK inhibitor	Anesthetic bind	B2AR arrestin	FEN1 inhibitor	Pin1 inh	BCR signal inh
O=C(NCc1nc2ccccc2[nH]1)c1ccc(S(=O)(=O)N2CCOCC2)cc1	22.4µM*	-21.4%	-0.7%	-2.5%	0.5%	-1.5%
CN(C)c1ccc(N=Nc2ccc(/C=C/c3ccnc4ccccc34)cc2)cc1	.	.	.	25.1µM*	.	.
CC(=O)Nc1sc2c(c1-c1ccccc1)CCNC2	.	.	.	.	-4.0%	.
COc1ccc(Cl)cc1C(=O)NCCN(C)C	-7.9%	-2.6%	-0.4%	-3.2%	6.6%	-1.6%
COc1ccc2c(COC(=O)c3cccc(S(=O)(=O)NCC(C)C)c3)cc(=O)oc2c1	-9.7%	?	-0.7%	-1.9%	19.7%	-5.9%
CC1(C)CC(=O)c2c(Cc3ccccc3)noc2C1	-0.6%	?	0.1%	1.5%	2.1%	-0.4%
CCn1c(CSc2nnc3ccccn23)nc2cc(C(=O)O)ccc21	-1.5%	-6.1%	-0.8%	50.1µM*	?	5.5%
COc1ccc(CN(Cc2ccccc2)C(=O)c2ccccc2O)cc1	.	.	.	.	-3.7%	.
Cc1cnc(N2CCC(C(N)=O)CC2)nc1-c1cccc(N(C)C)c1	.	.	.	.	2.4%	.
O=C(c1ccc2nc(-c3ccco3)c(-c3ccco3)nc2c1)N1CCN(c2ccccc2)CC1	-1.8%	5.4%	-0.2%	-3.8%	?	?
COc1ccc(C(=O)C=Cc2ccc(OCc3ccccc3)c(OC)c2)cc1OC	-7.9%	.	.	.	.	.
C(=N\Nc1nc2ccccc2[nH]1)/c1ccccn1	?	-7.9%	0.0%	-5.7%	-2.7%	?
Cc1ccsc1/C=N/Nc1nc(=O)[nH]nc1C	28.2µM*	-18.7%	0.3%	-5.8%	-3.6%	-21.4%
S=c1nc2ccccc2c2nc(-c3ccccc3)[nH]n12	-9.5%	-11.1%	3.98µM*	-8.0%	9.8%	?
N[C@@H](C(=O)O)c1ccc(O)c(C(=O)O)c1	.	-10.0%	.	50.1µM*	.	.
COc1c(O)c(=O)n2c3ccccc3c3ccnc1c32	-3.5%	.	0.1%	11.2µM*	-1.0%	-4.9%
N=C(N)SCc1cccc2c(=O)cc(-c3ccccc3)oc12	.	.	.	50.1µM*	.	.
CCCCCCC[n+]1ccc(C)c2ccccc21	.	.	.	3.3%	.	.
O=C1SC(SCc2ccccc2)=N/C1=C\c1ccco1	-9.5%	?	.	?	.	.
CN(C)CCNC(=O)c1cccc2[nH]c(-c3ccncc3)nc12	-3.3%	.	.	44.7µM*	-9.7%	.
N#CC1=C2SCN(c3ccccc3)CN2C(=O)CC1c1ccccc1Cl (stereo not given)	1.9%	?	-0.3%	?	-5.6%	-4.6%
O=[S+]([O-])(c1ccc(-c2ccccc2)cc1)N1CCN([S+](=O)([O-])c2ccc3c(c2)OCCO3)CC1	.	.	.	.	3.0%	.
COc1ccc(C(=S)NCS(=O)(=O)c2ccc(C)cc2)cc1	0.7%	?	-0.5%	-3.7%	5.8%	?
CC(C)CNc1nc(N)c([N+](=O)[O-])c(N2CCCCCC2)n1	i	?	0.1%	44.7µM*	8.2%	-5.9%
COc1cc(/C=C/[N+](=O)[O-])ccc1OCc1cccc(C(=O)O)c1	?	-11.3%	-1.0%	50.1µM*	28.2µM*	?
Oc1ccc(/C=N/NC(=S)Nc2cccnc2)c(O)c1O	-9.5%	-12.0%	0.2%	4.47µM*	?	8.6%
Cc1ccc(S(=O)(=O)/N=C2/NC(=O)/C(=C/c3ccc(Br)o3)S2)cc1	-8.1%	-10.5%	-0.2%	-15.9%	-20.2%	?
Cn1c2ccccc2c(=O)c2c(=O)n(C3CCCCC3)c(-c3cccs3)nc21	i	-20.1%	-1.0%	56.2µM*	-15.7%	?
NNc1nc2c(-c3ccc(F)cc3)nnn2c2ccccc12	-12.4%	2.4%	0.0%	28.2µM*	?	?
Cc1ccc(C)c(NC(=O)CN(CCc2ccccc2)S(=O)(=O)c2ccccc2)c1	0.4%	45.0%	.	89.1µM*	?	.

Screens: PubChem, National Center for Advancing Translational Sciences (NCATS)
